Laboratory results as given in ChEMBL document CHEMBL1157539, “Thousands of chemical starting points for antimalarial lead identification” (Nature, 2010).

Experiments:
Assay type in all cases: functional
Plasmodium falciparum [1] = test: GSK_TCMDC: Inhibition of Plasmodium falciparum 3D7 in whole red blood cells, using parasite LDH activity as an index of growth. Test compounds present at 2uM
Plasmodium falciparum [2] = test: GSK_TCMDC: Inhibition of Plasmodium falciparum Dd2 in whole red blood cells, using parasite LDH activity as an index of growth. Test compounds present at 2uM
HepG2 = test: GSK_TCMDC: Percent inhibition of human HepG2 cell line. Test compounds present at 10uM.

SMILES | Inhibition (Plasmodium falciparum [1]) [%] | Inhibition (Plasmodium falciparum [2]) [%] | Inhibition (HepG2) [%]
O=C(O)C(F)(F)F.O=[N+]([O-])c1cnc(Nc2ccccc2O)nc1Nc1ccccc1O | 98 | 80 | 24
CCNc1cc(C(=O)N[C@@H](Cc2ccoc2)[C@H](O)CNC(C)CCCC(C)C)cc(N2CCCCS2(=O)=O)c1.Cl (stereo not given in full) | 99 | 68 | 0
CNC(=O)Cc1ccc(C(=O)Nc2cccc(-c3cccc(-c4nc5cccc(C)c5[nH]4)c3)c2)cc1 | 96 | 53 | 15
Cc1cc(=NN=Cc2ccc(Cl)cc2)c2cccc(C)c2[nH]1 | 100 | 47 | 0
CCCN(CCCN(CCCN(CCC)C(C)C)c1cc(C)nc(Nc2ccc(Cl)cc2)n1)C(C)C.O=C(O)C(=O)O | 100 | 99 | 39
COc1cc(OC)c(NC(=O)COc2ccc(C)cc2)cc1Cl | 86 | 90 | 0
Cc1cc(C(=O)NCc2ccc(-c3c(C)noc3C)cc2)n(-c2ccc(Cl)cc2)n1 | 100 | 98 | 0
Cc1cc(C)cc(-n2c(C)cc(/C=C3\SC(=Nc4ccc(Cl)cc4)NC3=O)c2C)c1 | 97 | 97 | 12
Fc1ccc2[nH]c(-c3cccc(-c4cccc(CNCCc5ccncc5)c4)c3)nc2c1.O=C(O)C(F)(F)F | 100 | 88 | 22
Cc1cc(N2CCCC2)nc(Nc2ccc(NC(=O)c3ccccc3C)cc2)n1 | 100 | 40 | 22
